Most compounds without a hit are left out; they make up all but 2.9% or so of the library.
ADAM10 inh: ADAM10 inhibition, QFRET primary screen; recombinant ADAM10, EDANS/DABCYL FRET peptide cleavage, 3 h; inhibition, % at 7 µM; actives 0.62% (n = 370,000); AID 720582;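 active = inhibition above a per-campaign cutoff equal to the mean of compounds falling between control-based bounds plus 3 SD, cut at about 20% in these data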
PLCg1 inh: PLC-gamma1 (human) inhibition, primary screen | inhibition, % at 12.2 µM | actives 0.84% (n = 370,000) | purified PLC-gamma1, fluorogenic substrate, fluorescence; in the data active = inhibition above about 9.5%
PLC-beta3 inh: PLC-beta3 (human) inhibition, primary screen. Q01970. Purified PLC-beta3, fluorogenic substrate, fluorescence. inhibition, % at 12.2 µM. actives 0.18% (n = 370,000). AID 720704; in the data active = inhibition above about 11%
ADAM17 inh: ADAM17 inhibition, QFRET primary screen; P78536; recombinant ADAM17, EDANS/DABCYL FRET peptide cleavage; inhibition, % at 6.95 µM; actives 0.83% (n = 370,000); AID 720648;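 active = inhibition above the mean of compounds lying between control limits plus 3 SD, set per campaign, cut at about 8.5% in these data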
Target sequence (P78536 215-824 limits assumed): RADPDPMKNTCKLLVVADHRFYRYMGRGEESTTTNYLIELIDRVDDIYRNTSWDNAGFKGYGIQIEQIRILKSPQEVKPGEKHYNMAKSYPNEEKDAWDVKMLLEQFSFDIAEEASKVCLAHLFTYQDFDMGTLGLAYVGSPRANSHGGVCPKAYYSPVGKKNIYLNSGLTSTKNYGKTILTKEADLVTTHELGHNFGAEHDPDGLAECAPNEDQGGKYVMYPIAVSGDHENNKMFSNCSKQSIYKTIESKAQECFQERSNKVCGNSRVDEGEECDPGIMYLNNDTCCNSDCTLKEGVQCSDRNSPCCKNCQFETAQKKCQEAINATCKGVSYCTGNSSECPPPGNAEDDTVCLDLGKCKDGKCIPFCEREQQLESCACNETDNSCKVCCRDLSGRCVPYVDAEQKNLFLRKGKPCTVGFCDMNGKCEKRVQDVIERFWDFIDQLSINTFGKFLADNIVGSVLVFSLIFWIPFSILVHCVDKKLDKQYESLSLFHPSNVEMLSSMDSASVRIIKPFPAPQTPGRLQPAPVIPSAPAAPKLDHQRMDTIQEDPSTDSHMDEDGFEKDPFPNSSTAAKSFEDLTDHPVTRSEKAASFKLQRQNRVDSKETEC
KLK7 zymogen act: activates the human kallikrein-7 zymogen; P49862; purified proKLK7, EDANS-DABCYL substrate fluorescence; 100% is mature enzyme control, 0% vehicle; activation, % at 7 µM; actives 0.9% (n = 370,000); AID 652039;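 active = activation above the mean of all tested compounds plus 3 SD, computed per campaign excluding outliers beyond control limits, cut at about 13% in these data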
proKLK7 act conf: confirmation of human kallikrein-7 zymogen activators; shares compounds with KLK7 zymogen act; purified proKLK7, EDANS-DABCYL substrate fluorescence; scaled: vehicle 0, mature enzyme 100; activation, % at 7 µM; actives 68% (n = 3,200); AID 686949;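 active = activation, as change over the incubation, above the mean of all tested compounds plus 3 SD, cut at about 13% in these data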
EDANS interfere: optically interferes with EDANS-DABCYL signal, flagging KLK7 hits. activation, % at 7 µM. AID 686952. EDANS-DABCYL substrate fluorescence interference, no enzyme, 4 h; solvent 0%, active enzyme control 100%. shares compounds with KLK7 zymogen act. actives 80% (n = 3,200);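 active = activation above the all-compound mean plus 3 SD, ignoring values outside control-based bounds, cut at about 4.8% in these data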;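 note: value is the 4 h activation minus the activation read at time zero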
Of the large screens only hits and unclear results are named; the others gave an inactive call (follow-up assays come after a bar, where shown).

O=C(OCC(=O)N1CCN(C(=O)COC(=O)c2ccccc2NCCO)CC1)c1ccccc1NCCO	KLK7 zymogen act 57 | proKLK7 act conf inactive | EDANS interfere inactive
CCCc1cc(-n2ccnc2)n2c(nc3ccccc32)c1C#N	none
O=S(=O)(Nc1ccc(-c2cn3cccnc3n2)cc1)c1ccccc1	KLK7 zymogen act 64.8 | proKLK7 act conf 22.2 | EDANS interfere 22.4
Cc1ccc(CN2CCCCC(NC(=O)Nc3ccccc3)C2=O)cc1 (stereo not given)	none
COc1cccc(-c2csc(N3CCN(CC(=O)NNC(=O)c4ccc(Br)cc4)CC3)n2)c1	none
Oc1ccc(/C=N/n2c(COc3ccccc3)n[nH]c2=S)cc1O	none
COc1c2ccoc2nc2c(OC)c(OC[C@@H](O)C(C)(C)O)ccc12	KLK7 zymogen act 24.4 | proKLK7 act conf 37.0 | EDANS interfere 40.4
COc1ccc(C2C=C(c3ccccc3)Nc3ncnn32)cc1 (stereo not given)	KLK7 zymogen act 52.5 | proKLK7 act conf 71.2 | EDANS interfere 73.9
COc1ccc2cc(C3=CCCCC3)ncc2c1	KLK7 zymogen act 19 | proKLK7 act conf inactive | EDANS interfere 5.3
COc1ccc(-c2cn3cccnc3n2)cc1Br	KLK7 zymogen act 31.8 | proKLK7 act conf 78.8 | EDANS interfere 75.3
CC(OC(=O)CCN1C(=O)C2CC=CCC2C1=O)C(=O)Nc1cccc(Cl)c1 (stereo not given)	none
CCn1c(SCC(=O)Nc2ccc(C(C)C)cc2)nnc1-c1ccc(C(C)(C)C)cc1	none
COc1cc2c(C#N)c(N3CCOCC3)nc(N)c2c(N)n1	KLK7 zymogen act 22.5 | proKLK7 act conf 21.4 | EDANS interfere 23.3
O=C(COc1ccc2oc(-c3ccco3)cc(=O)c2c1)N1CCCCC1	KLK7 zymogen act 61 | proKLK7 act conf 60 | EDANS interfere 60
CNc1cncc(-c2ccc(F)c(F)c2)n1	KLK7 zymogen act 37 | proKLK7 act conf 16 | EDANS interfere 25
Cc1cc(NCc2ccco2)nc2cc(O)ccc12	KLK7 zymogen act 19 | proKLK7 act conf 72 | EDANS interfere 66
CC1(C)Cc2ccccc2-c2nc(NCCCO)[nH]c(=O)c21	KLK7 zymogen act 39 | proKLK7 act conf inactive | EDANS interfere inactive
Cc1cc(=O)oc2c3c(cc(OCC(=O)NCCCn4ccnc4)c12)OC(C)(C)CC3	KLK7 zymogen act 28.9 | proKLK7 act conf inactive | EDANS interfere inactive
O=c1[nH]c(NCCO)nc2c1C1(CCCC1)Cc1ccccc1-2	none
CC(C)C[C@H]1CNC(=S)N1CC1CCCN1C[C@H](CC(C)C)N1C[C@H](Cc2ccc(O)cc2)N(CC2CCCCCC2)C1=S (stereo not given in full)	none
Cc1cc(C)c2cc(C#N)c(NCCCNC(=O)CCC(=O)O)nc2c1	KLK7 zymogen act 15.3 | proKLK7 act conf 20.3 | EDANS interfere 22.2
O=c1[nH]cccc1-c1nc2ccccc2[nH]1	KLK7 zymogen act 56 | proKLK7 act conf 66 | EDANS interfere 75
CCOC(=O)C1=CC(=O)CC(C)(C)O1	none
Cc1ccc(N2CC(=O)N(NC(=O)c3sc4nc(C)cc(C)c4c3N)CC2=O)cc1	KLK7 zymogen act 86.3 | proKLK7 act conf 22.8 | EDANS interfere 20.7
CCOC(=O)CC[C@H]1CC[C@]2(CCCN(C(=O)c3cccnc3)C2)O1	none
Cc1cc(-c2ccccc2)c(C#N)c(SCC(N)=O)n1	none
O=C1NC(=S)SC1=Cc1ccccn1	none
COc1cc(OC)c2c(C)c(Cl)c(=O)oc2c1	KLK7 zymogen act 15 | proKLK7 act conf 78 | EDANS interfere 72
CN1C(=O)c2cccc3c(S(N)(=O)=O)ccc1c23	KLK7 zymogen act 71.2 | proKLK7 act conf 56.2 | EDANS interfere 66.3
NC(=O)c1ccc(NC(=O)COC(=O)CCSc2ccccc2)cc1	none
Cc1c(C)c2cc(Cl)c(O)c(CN3CCCC(C)C3)c2oc1=O (stereo not given)	KLK7 zymogen act 41.6 | proKLK7 act conf 68.7 | EDANS interfere 73.2
O=C(Nc1ccc2c(c1)nc1n2CCOC1)C1CCCCC1	none
COC(=O)c1nc2nc(-c3cccs3)cc(C(F)(F)F)n2n1	KLK7 zymogen act 205 | proKLK7 act conf 63 | EDANS interfere 67
O=C(Nc1ccnn1C1CCN(Cc2ccc(CO)o2)CC1)c1cccc(F)c1	none
O=C(Nc1ccc(Cl)c(Cl)c1)c1cccc2c1-c1ccccc1C2=O	none
COC(=O)[C@@]12C[C@@H](CC(=O)N3CCC(c4ccccc4)CC3)C(=O)N(CCc3ccc(OC)c(OC)c3)C1=CCC(C)(C)C2	none
CCOC(=O)c1[nH]c2ccc(OC)cc2c1NC(=O)CCN1CCC(C)CC1	KLK7 zymogen act 21 | proKLK7 act conf inactive | EDANS interfere 6.8
COP(=O)(OC)c1nc(-c2cccc3ccccc23)oc1N1CCOCC1	KLK7 zymogen act 77.4 | proKLK7 act conf 63.0 | EDANS interfere 64.4
CC(C)NC(=O)C1C(c2ccc(C(F)(F)F)cc2)=Nc2ccccc2N1C(=O)c1cc2ccccc2[nH]1 (stereo not given)	none
Cc1noc(C)c1NC(=O)Nc1ccc2c(c1)C(=O)N([C@H](C)CO)C[C@H](C)[C@@H](CN(C)C(=O)Nc1ccc3c(c1)OCO3)O2	none
CC(=O)N1CCC2(CC1)CC(=O)c1cc(OCC(=O)NCc3ccco3)ccc1O2	KLK7 zymogen act 28 | proKLK7 act conf 48 | EDANS interfere 49
COc1ccc(Br)cc1C=NNC(=O)c1ccncc1	none
C=CCn1c(=N)c(C(=O)NCCCOC)cc2c(=O)n3ccccc3nc21	KLK7 zymogen act 136.4 | proKLK7 act conf 56.8 | EDANS interfere 66.8
COC(=O)Cc1c(C)c2ccc(OC(C)C)cc2oc1=O	none
Cc1cccc(C(=O)N[C@@H]2CC[C@@]34CCCN3C(=O)CCC[C@H]4[C@H]2C)c1	none (no result: KLK7 zymogen act)
COc1ccc2cc(-c3nc4ccccc4n3C)c(=O)oc2c1	KLK7 zymogen act 22.1 | proKLK7 act conf 38.8 | EDANS interfere 34.8
COc1cccc(NC(=O)C(C)N2C(=O)c3ccccc3C2=O)c1 (stereo not given)	none
Cc1oc2c(cc(NS(=O)(=O)c3ccc4c5c(cccc35)C(=O)N4)c3ccccc32)c1C(=O)OC(C)C	KLK7 zymogen act 23.9 | proKLK7 act conf 56.9 | EDANS interfere 52.6
COc1ccc(CNC(=O)C(c2ccco2)N(C(=O)c2snc(C(N)=O)c2N)c2cccc(OC)c2)cc1 (stereo not given)	none
CC(C)(C)NC(=O)C1(N2C(=O)c3ccccc3C2=O)CCCC1	none
COc1ccccc1NC(=O)CSc1nc2c(sc3ccccc32)c(=O)n1CCN(C)C	KLK7 zymogen act 16.0 | proKLK7 act conf inactive | EDANS interfere inactive
COc1ccccc1N(C)S(=O)(=O)c1ccc(Cl)c(C(=O)NNC(=O)c2ccccc2O)c1	none
CCC(=O)c1cc2c(C)cc(=O)oc2c(C)c1OC(=O)C(C)C	KLK7 zymogen act 139 | proKLK7 act conf 155 | EDANS interfere 179
COC(=O)c1ccccc1S(=O)(=O)N1CCC(C(=O)NC2CCCCC2)CC1	none

From PubChem
